Test [1] deals with Bile acid receptor (Homo sapiens) (UniProt Q96RI1). Description: ATG_IR1_CIS: Attagene CIS-FACTORIAL HepG2 Assay for human Nuclear Receptor Subfamily 1 Group H Member 4 (NR1H4), IR1 submotif (AID 2282946). To be noted: IR1 reporter transcription, actives raise or lower the signal. Put shortly: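 HepG2 cells transiently transfected with multiplexed cis-element reporter units read endogenous transcription factor activity. After 24 h compound exposure, reporter mRNA was quantified by RT-PCR, fluorescent labelling, HpaI digestion and capillary electrophoresis; bidirectional fitting versus DMSO baseline.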
Bile acid receptor (Homo sapiens), sequence (Q96RI1 whole entry, looked up): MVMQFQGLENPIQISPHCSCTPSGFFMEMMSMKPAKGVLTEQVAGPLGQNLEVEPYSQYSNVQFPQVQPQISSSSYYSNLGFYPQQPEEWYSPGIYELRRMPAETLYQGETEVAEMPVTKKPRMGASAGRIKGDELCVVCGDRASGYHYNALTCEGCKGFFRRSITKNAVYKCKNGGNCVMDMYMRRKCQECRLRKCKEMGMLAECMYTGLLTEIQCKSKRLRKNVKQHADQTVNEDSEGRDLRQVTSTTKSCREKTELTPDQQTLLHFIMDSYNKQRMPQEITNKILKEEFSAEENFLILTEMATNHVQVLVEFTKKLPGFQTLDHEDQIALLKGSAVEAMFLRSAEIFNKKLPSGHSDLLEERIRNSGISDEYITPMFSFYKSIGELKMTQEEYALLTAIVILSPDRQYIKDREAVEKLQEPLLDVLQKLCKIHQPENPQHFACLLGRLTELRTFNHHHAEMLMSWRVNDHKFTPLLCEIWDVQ

Test [2] can be described thus: ATG_GRE_CIS: Attagene CIS-FACTORIAL HepG2 Assay for human Glucocorticoid Response Elements (GRE) (AID 2282947). The settings on record: HepG2 GRE cis-reporter, Attagene multiplex mRNA; actives raise or lower the signal. Put shortly:
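Reporter transcripts read by RT-PCR with capillary electrophoresis fluorescence after a 24 h chemical exposure of HepG2 cells transiently transfected with multiple cis-element reporter units. Gain or loss fitted against DMSO.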

The nature of test [3]: ATG_ISRE_CIS: Attagene CIS-FACTORIAL HepG2 Assay for human Interferon Regulatory Factor 1 (IRF1) binding to an Interferon-Stimulated Response Element (ISRE) (AID 2282948). To be noted: HepG2 ISRE cis-reporter (Attagene), mRNA transcription readout; actives raise or lower the signal. Put shortly: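 Multiplexed mRNA reporter readout in human liver HepG2 cells: cis-element-driven reporters transfected, compound added for 24 h, transcripts amplified, fluorescently labelled and sized by capillary electrophoresis; curve fitting bidirectional against DMSO.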

The nature of test [4]: ATG_M_32_CIS: Attagene CIS-FACTORIAL HepG2 Assay for M32 Transcription Factor (Internal Marker) (AID 2282949).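 Further: background control marker of the multiplexed CIS panel rather than a real target.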 To be noted: HepG2 Attagene cis-factorial M32 reporter, mRNA; actives raise or lower the signal. In short, it runs like this: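 HepG2 human liver cells transiently transfected with cis-promoter-driven multiple reporter transcription units, dosed 24 h. Reporter mRNA quantified by RT-PCR, FAM-labelled primer extension, HpaI digest and capillary electrophoresis; bidirectional fit versus DMSO baseline.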

Test [5] is described as follows: ATG_M_06_CIS: Attagene CIS-FACTORIAL HepG2 Assay for M06 Transcription Factor (Internal Marker) (AID 2282950). The settings on record: HepG2 Attagene CIS-FACTORIAL M06 internal marker reporter; actives raise or lower the signal. In short, it runs like this: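 One of many multiplexed endpoints: HepG2 reporter mRNA after 24 h dosing, detected by RT-PCR and capillary electrophoresis fluorescence; gain or loss of signal analysed against DMSO.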

The target of test [6] is Hypoxia-inducible factor 1-alpha (Homo sapiens) (UniProt Q16665). Description: ATG_HIF1a_CIS: Attagene CIS-FACTORIAL HepG2 Assay for human Hypoxia Inducible Factor 1 (HIF1A) (AID 2282951). The settings on record: HepG2 Attagene cis-factorial HIF1a reporter transcription; actives raise or lower the signal. In short, it runs like this:
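Cis-element reporter constructs were transiently transfected into HepG2 cells, which were treated for 24 h; reporter RNA was reverse-transcribed, amplified, labelled and resolved by capillary electrophoresis.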

In test [7] the target is Hepatocyte nuclear factor 6 (Homo sapiens) (UniProt Q9UBC0). As to the kind of experiment: ATG_HNF6_CIS: Attagene CIS-FACTORIAL HepG2 Assay for human Hepatocyte Nuclear Factor 6 (HNF6) (AID 2282952). To be noted: HepG2 Attagene cis-factorial HNF6 reporter transcription; actives raise or lower the signal. Put shortly: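 Endogenous factor activity read in transiently transfected HepG2 via promoter-regulated reporter transcripts. RNA harvested 24 h post-dosing, reverse-transcribed, PCR-amplified, FAM-labelled, HpaI-digested and resolved by capillary electrophoresis; fitted in both directions against DMSO.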
Hepatocyte nuclear factor 6 (Homo sapiens), sequence (Q9UBC0 whole entry, looked up): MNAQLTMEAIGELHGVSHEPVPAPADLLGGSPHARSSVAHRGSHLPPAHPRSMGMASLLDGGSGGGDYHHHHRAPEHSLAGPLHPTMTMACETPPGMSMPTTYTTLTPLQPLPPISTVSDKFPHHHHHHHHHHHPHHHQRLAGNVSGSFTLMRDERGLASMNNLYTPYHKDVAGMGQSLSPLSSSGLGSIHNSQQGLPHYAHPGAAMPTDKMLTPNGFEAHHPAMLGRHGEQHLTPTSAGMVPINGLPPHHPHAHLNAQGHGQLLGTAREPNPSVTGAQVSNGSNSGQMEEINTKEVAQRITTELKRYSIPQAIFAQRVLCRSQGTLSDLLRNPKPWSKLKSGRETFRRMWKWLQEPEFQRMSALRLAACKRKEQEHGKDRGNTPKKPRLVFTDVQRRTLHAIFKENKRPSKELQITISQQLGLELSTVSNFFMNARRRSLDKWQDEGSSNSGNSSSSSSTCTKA

The target in test [8] is Heat shock factor protein 1 (Homo sapiens) (UniProt Q00613). Description: ATG_HSE_CIS: Attagene CIS-FACTORIAL HepG2 Assay for human Heat Shock Transcription Factor 1 (HSE) (AID 2282953). The settings on record: HepG2 HSE cis-reporter, Attagene RNA transcription; actives raise or lower the signal. Put shortly:
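Using HepG2 with transfected cis-driven reporter constructs, compound effects on endogenous factor activity are scored as reporter mRNA change at 24 h. Detection: RT-PCR, HpaI digestion, capillary electrophoresis; bidirectional fitting to DMSO.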

A short description of test [9]: ATG_MRE_CIS: Attagene CIS-FACTORIAL HepG2 Assay for human Metal Responsive Element (MRE) (AID 2282954). The settings on record: HepG2 MRE cis-reporter transcription, Attagene multiplex; actives raise or lower the signal. In short, it runs like this:
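Endogenous MRE-dependent transcription read as reporter mRNA in transiently transfected human HepG2 cells at 24 h. RNA reverse-transcribed, PCR-amplified, labelled and resolved by capillary electrophoresis; gain or loss relative to DMSO.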

A short description of test [10]: ATG_PBREM_CIS: Attagene CIS-FACTORIAL HepG2 Assay for human Phenobarbital-responsive Enhancer Module (PBREM) (AID 2282955). To be noted: HepG2 PBREM cis-reporter, Attagene multiplexed transcription; actives raise or lower the signal. Put shortly: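 Multiplexed cis-reporter readout in human hepatoma HepG2 cells; PBREM-regulated transcript quantified after 24 h exposure by fluorescent RT-PCR fragment analysis. Signal changes up or down fitted relative to DMSO.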

In test [11] the target is Paired box protein Pax-6 (Homo sapiens) (UniProt P26367). As to the kind of experiment: ATG_Pax6_CIS: Attagene CIS-FACTORIAL HepG2 Assay for human Paired Box 6 (PAX6) (AID 2282956). To be noted: HepG2 CIS-FACTORIAL PAX6 reporter transcription, RNA readout; actives raise or lower the signal. Put shortly: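 Fluorescent RT-PCR products separated by capillary electrophoresis report PAX6-linked promoter mRNA in HepG2 cells 24 h post-dose. Curves fitted bidirectionally, DMSO as negative control.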
Paired box protein Pax-6 (Homo sapiens), sequence (P26367 whole entry, looked up): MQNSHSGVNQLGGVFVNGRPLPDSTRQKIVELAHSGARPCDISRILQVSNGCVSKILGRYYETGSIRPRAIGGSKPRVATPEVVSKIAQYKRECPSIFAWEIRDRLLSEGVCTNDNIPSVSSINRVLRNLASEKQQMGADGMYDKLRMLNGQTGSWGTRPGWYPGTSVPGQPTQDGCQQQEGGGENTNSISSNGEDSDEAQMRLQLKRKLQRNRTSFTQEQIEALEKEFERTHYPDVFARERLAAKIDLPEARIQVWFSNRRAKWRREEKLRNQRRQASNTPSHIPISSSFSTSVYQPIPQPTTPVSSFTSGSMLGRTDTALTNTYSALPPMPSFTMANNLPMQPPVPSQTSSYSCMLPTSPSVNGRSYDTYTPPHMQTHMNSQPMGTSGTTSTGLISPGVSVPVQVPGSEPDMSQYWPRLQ

Test [12] can be described thus: ATG_PXRE_CIS: Attagene CIS-FACTORIAL HepG2 Assay for human Pregnane X Receptor Element (PXRE) (AID 2282957). The settings on record: HepG2 Attagene CIS-FACTORIAL PXRE reporter, mRNA; actives raise or lower the signal. In short, it runs like this:
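Reporter transcripts under endogenous PXR-responsive cis-regulation quantified from total RNA of transfected HepG2 cells 24 h post-dosing, via RT-PCR with fluorescent primer extension and capillary electrophoresis. Gain or loss of signal fitted against DMSO baseline.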

A short description of test [13]: ATG_Sox_CIS: Attagene CIS-FACTORIAL HepG2 Assay for human SRY-box transcription factor (SOX) (AID 2282960). To be noted: HepG2 Attagene cis-factorial SOX reporter, mRNA; actives raise or lower the signal. Put shortly: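 Fluorescence-labelled cDNA fragments from reporter transcripts, sized by CE, give the signal. Cells: HepG2, transiently transfected with cis-regulated reporter units. Exposure 24 h; DMSO negative control; bidirectional curve fitting.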

Test [14] has as its target Transcription factor Sp1 (Homo sapiens) (UniProt P08047). Description: ATG_Sp1_CIS: Attagene CIS-FACTORIAL HepG2 Assay for human Specificity Protein 1 (Sp1) (AID 2282961). The settings on record: HepG2 Sp1 cis-reporter transcription, actives raise or lower the signal. In short, it runs like this: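 Chemicals are dosed onto HepG2 cells transfected with multiple cis-promoter reporter constructs, and after 24 h reporter RNA is reverse-transcribed, PCR-amplified and resolved by capillary electrophoresis for fluorescence quantitation; activity is scored up or down against DMSO.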

Test [15] is described as follows: ATG_SREBP_CIS: Attagene CIS-FACTORIAL HepG2 Assay for human Sterol Regulatory Element Binding (SREBP) (AID 2282962). To be noted: HepG2 Attagene cis-factorial SREBP reporter, mRNA; actives raise or lower the signal. Put shortly:
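Endogenous factor activity is measured in HepG2 through multiplexed reporter units under cis-element control. Following a 24 h incubation, reporter transcripts are reverse-transcribed, PCR-amplified and sized by capillary electrophoresis; activity is fitted in both directions relative to DMSO.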

Test [16] addresses Signal transducer and activator of transcription 3 (Homo sapiens) (UniProt P40763). Description: ATG_STAT3_CIS: Attagene CIS-FACTORIAL HepG2 Assay for human Signal Transducer and Activator of Transcription 3 (STAT3) (AID 2282963). The settings on record: HepG2, Attagene cis-factorial STAT3 reporter transcription; actives raise or lower the signal. Put shortly:
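Readout is reporter transcript quantified by RT-PCR and capillary electrophoresis, with 6-FAM primer extension and HpaI digestion. Total RNA is taken 24 h after dosing transiently transfected HepG2 carrying cis-regulated reporter units. Bidirectional fit against DMSO.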

Test [17] can be described thus: ATG_TA_CIS: Attagene CIS-FACTORIAL HepG2 Assay for human TA Basal Promoter (AID 2282964). To be noted: HepG2 Attagene CIS-factorial TA basal promoter reporter; actives raise or lower the signal. In short, it runs like this:
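Transient MRTU transfection of HepG2 preceded 24 h compound exposure. Reporter mRNA levels were then read by RT-PCR with capillary electrophoresis, and this background-control endpoint was fitted bidirectionally to DMSO.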

The nature of test [18]: ATG_TCF_b_cat_CIS: Attagene CIS-FACTORIAL HepG2 Assay for human T-Cell-Factor with beta-catenin (TCF/b-cat) (AID 2282965). The settings on record: HepG2 TCF/beta-catenin cis-reporter transcription, actives raise or lower the signal. In short, it runs like this: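 Endogenous transcription factor activity is captured through cis-promoter reporter constructs transiently introduced into human HepG2 liver cells. Induced reporter mRNA is measured after 24 h and fitted bidirectionally relative to DMSO.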

A short description of test [19]: ATG_PPRE_CIS: Attagene CIS-FACTORIAL HepG2 Assay for human Peroxisome Proliferator-activated Response Element (PPRE) (AID 2282958). To be noted: HepG2 PPRE cis-element reporter, Attagene transcription factor profiling; actives raise or lower the signal. Put shortly:
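DMSO served as negative control and baseline for bidirectional curve fitting. Signal came from PPRE-regulated reporter mRNA in HepG2 cells, measured 24 h post-dosing by RT-PCR, 6-FAM primer extension and capillary electrophoresis.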

Test [20] in a line: ATG_RORE_CIS: Attagene CIS-FACTORIAL HepG2 Assay for human RAR-related Orphan Receptor Element (RORE) (AID 2282959). To be noted: HepG2 Attagene cis-factorial RORE reporter, mRNA; actives raise or lower the signal. Put shortly: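 Transfect HepG2 with MRTUs; treat 24 h; extract RNA; RT with oligo(dT); PCR with reporter-specific primers; 6-FAM primer extension; HpaI digest 2 h at 37 C; capillary electrophoresis. Fit vs DMSO, bidirectional.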

The source made the active and inactive calls. How the source made its calls: active means hit-call score of the fitted dose curve at least 0.9, where 1 is the maximum; inactive means score below 0.9.

We go through four compounds from PubChem BioAssay (EPA / NIEHS).

Signal transducer and activator of transcription 3 (Homo sapiens), sequence (P40763 whole entry, looked up): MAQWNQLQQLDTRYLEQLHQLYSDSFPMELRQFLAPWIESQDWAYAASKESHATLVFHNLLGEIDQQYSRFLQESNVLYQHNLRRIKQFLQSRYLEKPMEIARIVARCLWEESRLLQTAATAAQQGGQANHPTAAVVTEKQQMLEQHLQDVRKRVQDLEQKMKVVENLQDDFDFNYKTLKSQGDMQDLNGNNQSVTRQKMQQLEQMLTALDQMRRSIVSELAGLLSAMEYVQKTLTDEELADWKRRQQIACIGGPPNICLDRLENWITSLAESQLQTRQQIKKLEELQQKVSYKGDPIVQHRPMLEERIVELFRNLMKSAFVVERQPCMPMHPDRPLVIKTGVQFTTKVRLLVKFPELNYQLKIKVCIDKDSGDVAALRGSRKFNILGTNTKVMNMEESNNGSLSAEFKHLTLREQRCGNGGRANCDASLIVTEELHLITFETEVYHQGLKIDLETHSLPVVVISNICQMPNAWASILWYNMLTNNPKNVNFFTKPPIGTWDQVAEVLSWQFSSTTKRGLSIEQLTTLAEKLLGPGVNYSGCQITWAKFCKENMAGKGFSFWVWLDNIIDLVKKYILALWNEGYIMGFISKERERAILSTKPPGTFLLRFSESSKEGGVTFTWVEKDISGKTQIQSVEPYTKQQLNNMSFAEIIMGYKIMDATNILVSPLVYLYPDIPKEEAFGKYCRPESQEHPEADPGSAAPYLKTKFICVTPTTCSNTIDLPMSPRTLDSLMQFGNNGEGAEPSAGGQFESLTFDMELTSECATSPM
Transcription factor Sp1 (Homo sapiens), sequence (P08047 whole entry, looked up): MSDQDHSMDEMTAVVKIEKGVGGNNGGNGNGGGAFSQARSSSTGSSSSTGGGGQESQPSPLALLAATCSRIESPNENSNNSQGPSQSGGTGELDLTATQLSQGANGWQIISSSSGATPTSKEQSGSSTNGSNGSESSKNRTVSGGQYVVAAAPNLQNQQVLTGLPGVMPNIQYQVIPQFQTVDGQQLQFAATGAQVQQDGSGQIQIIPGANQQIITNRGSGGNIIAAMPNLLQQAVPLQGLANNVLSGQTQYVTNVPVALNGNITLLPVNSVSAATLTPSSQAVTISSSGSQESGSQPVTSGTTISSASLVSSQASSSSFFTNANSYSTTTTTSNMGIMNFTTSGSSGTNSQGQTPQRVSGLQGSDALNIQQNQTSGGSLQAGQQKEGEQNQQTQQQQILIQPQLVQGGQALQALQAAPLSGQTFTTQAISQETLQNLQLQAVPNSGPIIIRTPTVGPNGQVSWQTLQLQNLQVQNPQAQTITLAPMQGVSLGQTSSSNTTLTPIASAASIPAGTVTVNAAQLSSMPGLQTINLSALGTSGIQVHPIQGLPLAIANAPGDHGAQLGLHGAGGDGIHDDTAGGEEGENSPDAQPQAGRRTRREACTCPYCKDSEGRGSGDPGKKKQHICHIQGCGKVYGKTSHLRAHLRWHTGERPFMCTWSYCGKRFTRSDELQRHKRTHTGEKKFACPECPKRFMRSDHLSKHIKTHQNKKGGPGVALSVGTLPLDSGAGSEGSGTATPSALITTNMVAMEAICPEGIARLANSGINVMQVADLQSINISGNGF
Hypoxia-inducible factor 1-alpha (Homo sapiens), sequence (Q16665 whole entry, looked up): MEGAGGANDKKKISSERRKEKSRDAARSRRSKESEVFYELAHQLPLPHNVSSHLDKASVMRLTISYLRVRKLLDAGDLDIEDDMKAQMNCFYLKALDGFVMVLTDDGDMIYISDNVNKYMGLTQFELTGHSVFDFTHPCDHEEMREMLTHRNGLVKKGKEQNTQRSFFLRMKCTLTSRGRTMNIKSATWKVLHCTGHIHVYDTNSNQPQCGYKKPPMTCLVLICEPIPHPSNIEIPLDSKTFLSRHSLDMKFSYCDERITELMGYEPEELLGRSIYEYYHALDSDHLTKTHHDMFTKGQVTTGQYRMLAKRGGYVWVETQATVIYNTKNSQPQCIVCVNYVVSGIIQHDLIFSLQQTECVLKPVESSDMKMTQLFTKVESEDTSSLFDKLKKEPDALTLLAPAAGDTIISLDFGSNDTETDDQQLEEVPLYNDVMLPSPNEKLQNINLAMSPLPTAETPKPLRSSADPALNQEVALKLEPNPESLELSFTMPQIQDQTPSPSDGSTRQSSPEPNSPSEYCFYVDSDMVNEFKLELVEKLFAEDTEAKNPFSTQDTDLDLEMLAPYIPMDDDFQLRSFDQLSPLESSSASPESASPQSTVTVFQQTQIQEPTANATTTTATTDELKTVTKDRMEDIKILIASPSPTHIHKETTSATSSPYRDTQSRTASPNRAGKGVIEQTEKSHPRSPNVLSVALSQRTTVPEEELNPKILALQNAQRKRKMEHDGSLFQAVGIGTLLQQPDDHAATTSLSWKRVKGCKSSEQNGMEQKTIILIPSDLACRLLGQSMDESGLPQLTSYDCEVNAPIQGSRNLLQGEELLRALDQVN
Heat shock factor protein 1 (Homo sapiens), sequence (Q00613 whole entry, looked up): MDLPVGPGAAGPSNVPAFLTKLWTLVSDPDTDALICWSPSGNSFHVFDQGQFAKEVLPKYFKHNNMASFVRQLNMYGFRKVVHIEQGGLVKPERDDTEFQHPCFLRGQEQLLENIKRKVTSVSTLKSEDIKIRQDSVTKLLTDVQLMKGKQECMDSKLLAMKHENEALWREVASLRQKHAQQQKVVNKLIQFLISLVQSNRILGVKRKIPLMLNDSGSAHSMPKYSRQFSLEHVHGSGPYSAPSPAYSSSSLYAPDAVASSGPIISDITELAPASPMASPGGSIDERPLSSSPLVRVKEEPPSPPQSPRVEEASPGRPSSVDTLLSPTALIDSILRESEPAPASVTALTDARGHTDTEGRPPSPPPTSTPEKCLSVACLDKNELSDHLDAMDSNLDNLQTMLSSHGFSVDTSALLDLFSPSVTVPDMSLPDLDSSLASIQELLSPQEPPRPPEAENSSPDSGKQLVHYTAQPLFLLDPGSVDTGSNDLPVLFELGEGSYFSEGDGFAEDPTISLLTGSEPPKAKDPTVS

Take `C=CC(C)(O)CCC=C(C)C` (stereo unspecified): the result in test [1], in test [2], in test [3], in [4], in [5] and in test [6] was inactive. For the same compound, the compound was classed as inactive in [7], in test [8], in test [9], in test [10], in test [11] and in test [13]. The outcome in test [14], in [15], in [16], in test [17] and in test [18] was inactive. For the same compound, in test [12], the AC50 (commonly the concentration giving half of the maximal activity seen) was 46.9 µM (active).

Take `CCCCCCCCCCCCCCN(CCO)CCO`: the outcome in [1], in [2], in test [3], in [4], in test [5] and in [6] was inactive. The call in test [7], in test [8], in [9], in test [10], in test [11] and in test [19] was inactive. For the same compound, the compound was classed as inactive in test [20], in test [13], in test [16], in [17] and in test [18]. Further, the concentration at half-maximal activity (AC50) was 2.92 µM (active) in [12], 11.1 µM (active) in [14] and 7.35 µM (active) in test [15].

Regarding `Cc1cc(CCC(=O)OCCOCCOCCOC(=O)CCc2cc(C)c(O)c(C(C)(C)C)c2)cc(C(C)(C)C)c1O`, the call in test [1], in [2], in test [3], in [4], in [5] and in test [6] was inactive. Further, the outcome in test [7], in test [8], in test [11], in test [20], in test [13] and in test [14] was inactive. In addition, the result in test [15], in test [16], in test [17] and in [18] was inactive. The AC50 in test [9] was 26.6 µM (active); in test [10] it was 17.7 µM (active); in test [12], 24.3 µM (active).

Take `CC(=O)O[C@@H]1CC2CCC1(C)C2(C)C` (stereo partly specified): the outcome in test [1], in test [2], in [3], in test [4], in [5] and in test [6] was inactive. Besides, the call in [7], in [8], in test [9], in test [10], in test [11] and in test [12] was inactive. Moreover, the call in test [20], in [13], in test [14], in test [15], in test [16] and in [17] was inactive. The compound was called inactive in test [18].
